According to PubChem BioAssay (EPA / NIEHS):
Values joined by “and” are separate entries in the source; they are usually repeats but may differ in a detail not shown here. Equal values may be shown once. Records with an inconclusive call do not appear. More than one record can exist for a structure, and the calls need not agree. Active and inactive are the calls of the source. How the source made its calls, unless noted: active means hit-call score of the fitted dose curve at least 0.9, where 1 is the maximum; inactive means score below 0.9.

Assays:
[1] = ATG_NFI_CIS: Attagene CIS-FACTORIAL HepG2 Assay for human Nuclear Factor I (NFI) (AID 2282989); details: HepG2 cis-regulatory reporter, NFI response element transcription; actives raise or lower the signal
In short: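 Read-out: reporter mRNA via RT-PCR plus capillary electrophoresis with fluorescence detection. Transiently transfected HepG2 (endogenous TF activity on cis promoters), 24 h compound exposure; gain or loss of signal fitted against DMSO.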

[2] = target: Myc proto-oncogene protein (Homo sapiens) (UniProt P01106); assay: ATG_Myc_CIS: Attagene CIS-FACTORIAL HepG2 Assay for human Myelocytomatosis (Myc) Proto-Oncogene Transcription Factor (AID 2282990); details: HepG2, Attagene cis-reporter transcription factor activity; actives raise or lower the signal
In short: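 Fluorescence intensity of reporter-specific cDNA fragments, separated by capillary electrophoresis, gives the signal. Transfected HepG2 cells carrying cis-promoter reporter constructs are incubated with compound for 24 h; DMSO serves as baseline.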

[3] = ATG_NF_kB_CIS: Attagene CIS-FACTORIAL HepG2 Assay for human Nuclear Factor Kappa B (NF-kB) (AID 2282991); details: HepG2 Attagene cis-factorial NF-kB reporter mRNA; actives raise or lower the signal
In short: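 HepG2, transient multi-reporter transfection, cis promoter elements (endogenous TFs). 24 h exposure. Total RNA → RT → PCR → 6-FAM label → HpaI → CE. Gain/loss vs DMSO.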

[4] = ATG_NRF2_ARE_CIS: Attagene CIS-FACTORIAL HepG2 Assay for human Nuclear Factor Erythroid 2 Related Factor 2 (NFR2) response to Antioxidant Response Elements (ARE) (AID 2282992); details: HepG2 Attagene ARE/NRF2 reporter, transcription factor activity; actives raise or lower the signal;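 on AC50: reporter mRNA level measured by RT-PCR and capillary electrophoresis fluorescence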
In short: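 Cis-factorial assay: transfected HepG2 reporter library, 24 h dosing, mRNA readout via RT-PCR/CE; DMSO-referenced bidirectional analysis.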

[5] = ATG_Oct_MLP_CIS: Attagene CIS-FACTORIAL HepG2 Assay for human Octamer-Binding Transcription Factor (Oct) (AID 2282993); details: HepG2 Attagene cis-factorial Oct reporter, mRNA; actives raise or lower the signal
In short: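 Read-out: reporter mRNA via RT-PCR plus capillary electrophoresis of 6-FAM-labelled fragments. Transiently transfected HepG2, 24 h exposure, endogenous TF activity on cis elements. Gain or loss of signal fitted relative to DMSO.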

[6] = target: Cellular tumor antigen p53 (Homo sapiens) (UniProt P04637); assay: ATG_p53_CIS: Attagene CIS-FACTORIAL HepG2 Assay for human p53 Transcription Factor (AID 2282994); details: HepG2 p53 cis-element reporter, Attagene mRNA; actives raise or lower the signal
In short: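 Using HepG2 hepatoma cells carrying cis-acting multiplexed reporters, mRNA induction is detected after a 24 h exposure. Gain- and loss-of-signal responses are fitted relative to DMSO-treated cells.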

[7] = target: human Peroxisome Proliferator-activated Receptor alpha (PPARa), PPARA (gene 5465) (UniProt Q07869); assay: ATG_PPARa_TRANS: Attagene TRANS-FACTORIAL HepG2 Assay for human Peroxisome Proliferator-activated Receptor alpha (PPARa) (AID 2283001; active means hit-call score of the fitted dose curve at least 0.9, where 1 is the maximum;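 on AC50: potency for gain of reporter signal over DMSO so agonist or activator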)
In short: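 HepG2 cells transiently transfected with multiplexed GAL4-UAS reporters driven by exogenous chimeric NR-Gal4 proteins; reporter mRNA measured after 24 h dosing. Read-out by RT-PCR, 6-FAM labelling, HpaI digestion and capillary electrophoresis; gain of signal versus DMSO.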

[8] = target: human Peroxisome Proliferator-activated Receptor delta (PPARd), PPARD (gene 5467) (UniProt Q03181); assay: ATG_PPARd_TRANS: Attagene TRANS-FACTORIAL HepG2 Assay for human Peroxisome Proliferator-activated Receptor delta (PPARd) (AID 2283002; active means hit-call score of the fitted dose curve at least 0.9, where 1 is the maximum)
In short: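 Fluorescence from capillary electrophoresis of labelled RT-PCR reporter fragments gives the signal; DMSO sets baseline. Cells: HepG2 transiently carrying GAL4-UAS reporter units plus chimeric nuclear receptor-Gal4 proteins, exposed to chemicals for 24 h.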

[9] = target: Peroxisome proliferator-activated receptor gamma (Homo sapiens) (UniProt P37231); assay: ATG_PPARg_TRANS: Attagene TRANS-FACTORIAL HepG2 Assay for human Peroxisome Proliferator-activated Receptor-gamma (PPARg) (AID 2283007; active means hit-call score of the fitted dose curve at least 0.9, where 1 is the maximum)
In short: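 Multiplexed reporter transcription units in HepG2, 24 h dosing, reporter transcripts quantified by fluorescent RT-PCR and capillary electrophoresis. Increase over DMSO scored.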

[10] = target: Nuclear receptor subfamily 1 group I member 2 (Homo sapiens) (UniProt O75469); assay: ATG_PXR_TRANS: Attagene TRANS-FACTORIAL HepG2 Assay for human Pregnane X Receptor (PXR) (AID 2283008; active means hit-call score of the fitted dose curve at least 0.9, where 1 is the maximum)
In short: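 Fluorescence intensity of FAM-labelled, HpaI-digested reporter amplicons, separated by capillary electrophoresis, quantifies induction. HepG2 cells with PXR-Gal4 trans-reporter system were exposed 24 h; DMSO defines baseline.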

[11] = target: human Retinoic Acid Receptor gamma (RARg), RARG (gene 5916) (UniProt P13631); assay: ATG_RARg_TRANS: Attagene TRANS-FACTORIAL HepG2 Assay for human Retinoic Acid Receptor gamma (RARg) (AID 2283009; active means hit-call score of the fitted dose curve at least 0.9, where 1 is the maximum)
In short: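 HepG2 transiently transfected with GAL4-UAS reporter units and chimeric NR-Gal4 constructs; 24 h compound exposure. Reporter mRNA quantified by RT-PCR, FAM labeling, HpaI digestion and capillary electrophoresis; gain-of-signal versus DMSO.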

[12] = target: Retinoic acid receptor alpha (Homo sapiens) (UniProt P10276); assay: ATG_RARa_TRANS: Attagene TRANS-FACTORIAL HepG2 Assay for human Retinoic Acid Receptor alpha (RARa) (AID 2283005; active means hit-call score of the fitted dose curve at least 0.9, where 1 is the maximum)
In short: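 HepG2 transiently transfected with multiplex GAL4-UAS reporter units including a human RARa–GAL4 chimera; 24 h compound exposure. Reporter mRNA quantified by RT-PCR, 6-FAM labeling and capillary electrophoresis; gain of signal versus DMSO.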

[13] = BSK_3C_TissueFactor: BioMAP Diversity Plus: 3C Assay for Tissue Factor Biomarker Activity (AID 2282997); details: BioMAP 3C HUVEC, tissue factor biomarker readout; actives raise or lower the signal
In short: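 HUVEC were treated 24 h, then surface tissue factor measured by ELISA and fitted bidirectionally against DMSO. Parallel SRB total-protein staining assessed overt cytotoxicity at the same time point.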

[14] = BSK_3C_uPAR: BioMAP Diversity Plus: 3C Assay for Urokinase-type plasminogen activator receptor (uPAR) Biomarker Activity (AID 2282998); details: BioMAP 3C HUVEC, uPAR biomarker ELISA; actives raise or lower the signal
In short: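 HUVEC primary cells; 24 h post-dose; uPAR by ELISA; gain or loss of signal fitted bidirectionally vs DMSO baseline.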

[15] = BSK_3C_VCAM1: BioMAP Diversity Plus: 3C Assay for Vascular cell adhesion molecule 1 (VCAM1) Biomarker Activity (AID 2282999); details: BioMAP 3C HUVEC, VCAM1 ELISA, cytokine-stimulated; actives raise or lower the signal
In short: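 Human umbilical vein endothelial cells (3C system), biomarker read by ELISA 24 h after dosing; bidirectional fit against DMSO baseline. Cytotoxicity tracked by SRB total-protein staining in parallel cultures at biomarker time.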

[16] = BSK_4H_Eotaxin3: BioMAP Diversity Plus: 4H Assay for Eotaxin 3 Biomarker Activity (AID 2283000); details: primary human endothelial cells (HUVEC); actives raise or lower the signal
In short: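 Eotaxin-3 (CCL26) levels were measured by ELISA in HUVEC primary cultures 24 h post-dosing. Gain or loss of signal was fitted in both directions, with DMSO serving as baseline and negative control.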

[17] = read-out: Intercellular Adhesion Molecule 1 (ICAM1), ICAM1 (gene 3383); assay: BSK_3C_ICAM1: BioMAP Diversity Plus: 3C Assay for Intercellular Adhesion Molecule 1 (ICAM1) Biomarker Activity (AID 2283003); details: primary human endothelial cells (HUVEC); actives raise or lower the signal
In short: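 HUVEC primary cells stimulated under 3C conditions; ICAM1 measured by ELISA 24 h after compound dosing. Curves fitted bidirectionally against the DMSO baseline. Overt cytotoxicity checked by SRB staining of parallel cultures.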

[18] = BSK_3C_Proliferation: Cell Proliferation Assessment in the BioMAP Diversity Plus: 3C Assay (AID 2283006); details: primary human endothelial cells (HUVEC);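 on AC50: potency may reflect either rise or fall in cell number versus DMSO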
In short: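 Subconfluent HUVEC (3C system) cultured with chemical; relative cell number read at 48 h by sulforhodamine B total-protein staining (0.1% SRB after 10% TCA fixation, 560 nm). Bidirectional fit relative to DMSO.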

[19] = target: human RAR-related Orphan Receptor beta (RORb), RORB (gene 6096) (UniProt Q92753); assay: ATG_RORb_TRANS: Attagene TRANS-FACTORIAL HepG2 Assay for human RAR-related Orphan Receptor beta (RORb) (AID 2283010; active means hit-call score of the fitted dose curve at least 0.9, where 1 is the maximum)
In short: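 HepG2 cells transiently transfected with GAL4-UAS reporter units expressing chimeric NR-Gal4 protein; reporter mRNA measured 24 h after dosing by RT-PCR, 6-FAM labelling and capillary electrophoresis. Gain-of-signal fitted relative to DMSO baseline.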

[20] = target: human Retinoic Acid Receptor beta (RARb), RARB (gene 5915) (UniProt P10826); assay: ATG_RARb_TRANS: Attagene TRANS-FACTORIAL HepG2 Assay for human Retinoic Acid Receptor beta (AID 2283004; active means hit-call score of the fitted dose curve at least 0.9, where 1 is the maximum)
In short: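 HepG2 cells were transiently transfected with GAL4-UAS reporter units that report activity of exogenous chimeric NR-Gal4 proteins, then exposed to compound for 24 h. Reporter mRNA was quantified by RT-PCR with capillary electrophoresis fluorescence, as gain of signal over DMSO.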

Measured: AC50

Sequence of human RAR-related Orphan Receptor beta (RORb), RORB (gene 6096) (Q92753 whole entry, looked up, the tested form may be a part): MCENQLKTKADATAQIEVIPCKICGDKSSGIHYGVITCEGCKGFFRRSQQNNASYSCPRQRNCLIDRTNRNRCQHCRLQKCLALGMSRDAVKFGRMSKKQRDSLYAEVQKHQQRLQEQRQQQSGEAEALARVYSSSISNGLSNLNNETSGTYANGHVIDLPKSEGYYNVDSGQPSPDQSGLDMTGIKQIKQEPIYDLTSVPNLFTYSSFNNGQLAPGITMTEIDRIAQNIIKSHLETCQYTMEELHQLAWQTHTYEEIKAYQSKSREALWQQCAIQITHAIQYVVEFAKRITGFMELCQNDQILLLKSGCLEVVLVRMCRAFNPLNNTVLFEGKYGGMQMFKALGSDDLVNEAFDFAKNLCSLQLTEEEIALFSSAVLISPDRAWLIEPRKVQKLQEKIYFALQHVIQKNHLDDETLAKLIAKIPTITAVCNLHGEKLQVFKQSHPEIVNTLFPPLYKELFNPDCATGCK
Sequence of Cellular tumor antigen p53 (Homo sapiens) (P04637 whole entry, looked up): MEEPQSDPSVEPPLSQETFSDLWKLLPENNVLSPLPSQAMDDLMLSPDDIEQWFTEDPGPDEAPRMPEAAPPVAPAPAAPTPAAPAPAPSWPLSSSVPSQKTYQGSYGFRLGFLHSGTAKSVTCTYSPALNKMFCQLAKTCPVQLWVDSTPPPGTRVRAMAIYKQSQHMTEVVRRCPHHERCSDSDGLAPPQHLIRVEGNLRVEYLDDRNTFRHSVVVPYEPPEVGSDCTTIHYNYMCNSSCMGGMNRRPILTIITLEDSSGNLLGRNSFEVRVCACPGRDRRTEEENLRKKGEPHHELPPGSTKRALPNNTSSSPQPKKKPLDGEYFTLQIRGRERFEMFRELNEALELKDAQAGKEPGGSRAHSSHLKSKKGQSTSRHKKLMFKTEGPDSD
Sequence of human Peroxisome Proliferator-activated Receptor alpha (PPARa), PPARA (gene 5465) (Q07869 whole entry, looked up, the tested form may be a part): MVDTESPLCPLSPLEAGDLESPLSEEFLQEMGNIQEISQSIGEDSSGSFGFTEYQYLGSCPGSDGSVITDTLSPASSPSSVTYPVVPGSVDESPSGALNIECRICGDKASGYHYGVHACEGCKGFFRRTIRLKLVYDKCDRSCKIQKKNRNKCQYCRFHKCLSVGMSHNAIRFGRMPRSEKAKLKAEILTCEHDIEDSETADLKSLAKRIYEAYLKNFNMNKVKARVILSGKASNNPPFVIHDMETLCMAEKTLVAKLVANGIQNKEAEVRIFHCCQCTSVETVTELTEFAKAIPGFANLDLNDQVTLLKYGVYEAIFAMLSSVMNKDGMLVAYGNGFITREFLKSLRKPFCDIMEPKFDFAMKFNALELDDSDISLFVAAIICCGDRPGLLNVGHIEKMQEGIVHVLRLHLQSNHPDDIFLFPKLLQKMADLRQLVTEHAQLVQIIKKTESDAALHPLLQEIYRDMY
Sequence of human Peroxisome Proliferator-activated Receptor delta (PPARd), PPARD (gene 5467) (Q03181 whole entry, looked up, the tested form may be a part): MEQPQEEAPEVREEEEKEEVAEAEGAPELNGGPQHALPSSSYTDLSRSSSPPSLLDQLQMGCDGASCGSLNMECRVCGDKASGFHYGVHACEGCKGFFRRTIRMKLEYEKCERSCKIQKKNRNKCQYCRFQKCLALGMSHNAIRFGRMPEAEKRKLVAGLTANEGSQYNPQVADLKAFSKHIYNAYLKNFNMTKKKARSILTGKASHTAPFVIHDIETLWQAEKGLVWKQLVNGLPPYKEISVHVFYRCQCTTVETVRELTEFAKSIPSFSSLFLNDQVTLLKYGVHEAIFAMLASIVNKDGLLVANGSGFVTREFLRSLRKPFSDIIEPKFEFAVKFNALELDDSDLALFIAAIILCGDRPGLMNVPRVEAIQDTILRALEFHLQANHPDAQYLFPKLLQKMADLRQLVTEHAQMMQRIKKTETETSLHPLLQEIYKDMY
Sequence of Retinoic acid receptor alpha (Homo sapiens) (P10276 whole entry, looked up, the tested form may be a part): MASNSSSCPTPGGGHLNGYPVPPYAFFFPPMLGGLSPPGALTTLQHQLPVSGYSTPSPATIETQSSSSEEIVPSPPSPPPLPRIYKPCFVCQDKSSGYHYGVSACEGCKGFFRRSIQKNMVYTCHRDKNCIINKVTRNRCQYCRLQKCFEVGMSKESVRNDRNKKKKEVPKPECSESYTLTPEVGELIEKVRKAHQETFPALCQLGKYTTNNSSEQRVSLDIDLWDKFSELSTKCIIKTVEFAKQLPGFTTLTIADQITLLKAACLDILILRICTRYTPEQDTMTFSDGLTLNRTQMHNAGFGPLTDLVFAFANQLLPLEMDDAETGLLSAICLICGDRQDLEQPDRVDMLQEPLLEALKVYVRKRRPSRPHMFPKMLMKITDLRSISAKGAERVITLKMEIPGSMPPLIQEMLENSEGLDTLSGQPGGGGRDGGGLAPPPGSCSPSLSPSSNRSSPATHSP
Sequence of Peroxisome proliferator-activated receptor gamma (Homo sapiens) (P37231 whole entry, looked up): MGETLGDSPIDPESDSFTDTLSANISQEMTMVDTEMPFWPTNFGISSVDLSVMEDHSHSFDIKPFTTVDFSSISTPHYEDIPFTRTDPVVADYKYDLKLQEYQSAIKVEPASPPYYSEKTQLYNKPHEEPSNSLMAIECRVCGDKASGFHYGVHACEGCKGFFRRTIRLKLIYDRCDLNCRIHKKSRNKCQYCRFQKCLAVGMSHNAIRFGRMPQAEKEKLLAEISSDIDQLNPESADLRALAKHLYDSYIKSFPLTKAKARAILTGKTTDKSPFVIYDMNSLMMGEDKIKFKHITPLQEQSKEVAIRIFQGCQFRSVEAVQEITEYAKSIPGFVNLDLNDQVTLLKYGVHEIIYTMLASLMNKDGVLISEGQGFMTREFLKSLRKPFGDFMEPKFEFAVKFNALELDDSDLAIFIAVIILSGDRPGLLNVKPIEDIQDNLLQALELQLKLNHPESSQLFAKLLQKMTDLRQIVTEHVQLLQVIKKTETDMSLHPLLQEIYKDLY
Sequence of Nuclear receptor subfamily 1 group I member 2 (Homo sapiens) (O75469 whole entry, looked up, the tested form may be a part): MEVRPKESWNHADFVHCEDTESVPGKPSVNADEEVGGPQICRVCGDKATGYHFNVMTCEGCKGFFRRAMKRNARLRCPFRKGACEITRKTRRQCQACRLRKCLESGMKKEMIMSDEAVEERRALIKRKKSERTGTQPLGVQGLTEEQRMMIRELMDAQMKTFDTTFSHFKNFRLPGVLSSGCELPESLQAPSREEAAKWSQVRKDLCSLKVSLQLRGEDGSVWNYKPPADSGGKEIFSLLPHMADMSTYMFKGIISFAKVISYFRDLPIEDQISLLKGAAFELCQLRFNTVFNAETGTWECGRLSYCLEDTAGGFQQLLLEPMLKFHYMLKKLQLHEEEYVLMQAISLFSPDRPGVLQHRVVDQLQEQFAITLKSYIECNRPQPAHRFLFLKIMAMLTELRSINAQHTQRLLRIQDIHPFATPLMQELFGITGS
Sequence of human Retinoic Acid Receptor gamma (RARg), RARG (gene 5916) (P13631 whole entry, looked up, the tested form may be a part): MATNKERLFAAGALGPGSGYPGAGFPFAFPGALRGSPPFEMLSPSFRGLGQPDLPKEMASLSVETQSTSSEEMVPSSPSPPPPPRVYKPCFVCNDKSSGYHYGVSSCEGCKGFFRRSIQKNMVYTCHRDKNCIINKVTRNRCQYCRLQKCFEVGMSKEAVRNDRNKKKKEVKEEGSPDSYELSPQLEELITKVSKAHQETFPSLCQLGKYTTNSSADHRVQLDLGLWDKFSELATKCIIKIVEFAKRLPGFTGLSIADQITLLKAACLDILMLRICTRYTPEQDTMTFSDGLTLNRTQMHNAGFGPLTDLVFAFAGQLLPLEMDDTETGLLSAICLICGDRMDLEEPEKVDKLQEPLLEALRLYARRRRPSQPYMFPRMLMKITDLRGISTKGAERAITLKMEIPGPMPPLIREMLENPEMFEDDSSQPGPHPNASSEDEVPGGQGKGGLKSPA
Sequence of Myc proto-oncogene protein (Homo sapiens) (P01106 whole entry, looked up, the tested form may be a part): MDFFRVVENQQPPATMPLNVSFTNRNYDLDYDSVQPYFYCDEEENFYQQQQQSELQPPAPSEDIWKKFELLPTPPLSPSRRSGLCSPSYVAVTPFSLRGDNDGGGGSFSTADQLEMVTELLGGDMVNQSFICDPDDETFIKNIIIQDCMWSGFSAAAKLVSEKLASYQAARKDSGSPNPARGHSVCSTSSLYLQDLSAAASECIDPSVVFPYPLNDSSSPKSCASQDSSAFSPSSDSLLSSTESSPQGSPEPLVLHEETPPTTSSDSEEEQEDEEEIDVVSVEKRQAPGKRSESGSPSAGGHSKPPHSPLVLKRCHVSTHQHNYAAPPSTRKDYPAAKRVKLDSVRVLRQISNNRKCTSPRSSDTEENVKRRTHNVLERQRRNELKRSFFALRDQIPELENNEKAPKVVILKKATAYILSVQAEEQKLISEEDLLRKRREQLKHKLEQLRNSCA
Sequence of human Retinoic Acid Receptor beta (RARb), RARB (gene 5915) (P10826 whole entry, looked up, the tested form may be a part): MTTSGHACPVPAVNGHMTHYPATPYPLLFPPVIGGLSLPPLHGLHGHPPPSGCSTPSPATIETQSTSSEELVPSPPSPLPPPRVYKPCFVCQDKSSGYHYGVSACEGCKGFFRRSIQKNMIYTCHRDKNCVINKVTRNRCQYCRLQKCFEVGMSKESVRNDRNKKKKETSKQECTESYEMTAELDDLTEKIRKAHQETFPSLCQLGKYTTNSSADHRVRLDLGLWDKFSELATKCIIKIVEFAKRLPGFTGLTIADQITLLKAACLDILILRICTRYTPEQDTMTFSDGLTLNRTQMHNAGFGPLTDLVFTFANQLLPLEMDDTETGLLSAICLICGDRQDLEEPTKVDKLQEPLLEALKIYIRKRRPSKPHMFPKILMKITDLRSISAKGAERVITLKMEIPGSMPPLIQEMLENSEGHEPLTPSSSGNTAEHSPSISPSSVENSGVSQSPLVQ

O=C(O)CC(C(=O)O)C(CC(=O)O)C(=O)O (stereo not drawn)
inactive: [1] | [2] | [3] | [4] | [5] | [6] | [7] | [8] | [9] | [10] | [11]

O=C(O)c1ccccc1Nc1cccc(C(F)(F)F)c1
active: [4] 27.3 µM | [7] 13.9 µM | [8] 40.1 µM | [9] 6.64 µM
inactive: [1] | [2] | [3] | [5] | [6] | [10] | [11]

COc1cc(C)ccc1C(C)C
inactive: [1] | [2] | [3] | [4] | [5] | [6] | [7] | [8] | [12] | [10] | [11]

Cc1cccc(N(C)C(=S)Oc2ccc3ccccc3c2)c1
active: [4] 19.8 µM | [9] 2.88 µM | [10] 0.337 µM
inactive: [1] | [2] | [3] | [5] | [6] | [7] | [8]

C=CC=CC=CCCCCC
active: [4] 20 µM | [9] 6.66 µM | [10] 6.77 µM
not listed: [7] | [11] | [12] | [19] | [20]
inactive: all other assays above

CCOC(=O)c1ccccc1C(=C1C=C(Br)C(=O)C(Br)=C1)c1cc(Br)c(O)c(Br)c1
inactive: [2] | [4] | [10]
active: [1] 22.4 µM | [3] 43 µM | [5] 53.1 µM | [6] 48.3 µM | [13] 18.6 µM and 9.69 µM | [14] 20 µM and 17.9 µM | [15] 22.9 µM and 21.4 µM | [16] 22.7 µM and 23 µM | [17] 21.1 µM and 21.2 µM | [18] 20.1 µM and 19.1 µM | [9] 3.1 µM

Nc1ncn([C@@H]2O[C@H](CO)[C@@H](O)[C@H]2O)c(=O)n1
active: [5] 8.32 µM | [6] 2.1 µM
inactive: [1] | [2] | [3] | [4] | [7] | [8] | [12] | [9] | [10] | [11]

O=C(c1ccc(O)cc1)c1ccc(O)cc1O
active: [4] 100 µM | [6] 100 µM | [14] 15.9 µM | [16] 13.9 µM and 20 µM | [18] 20 µM and 15 µM | [9] 35.3 µM
inactive: [1] | [2] | [3] | [5] | [13] | [14] | [15] | [8] | [17] | [10] | [19]

CCCOC(=O)CCCCC(=O)OCCC
inactive: [1] | [2] | [3] | [4] | [5] | [6] | [7] | [8] | [9] | [10]

O=c1[nH]nc(-c2ccc([N+](=O)[O-])o2)o1
inactive: [1] | [2] | [3] | [5] | [6] | [7] | [8] | [10]
active: [4] 61.3 µM

CC(C)CCCC(C)CC=O (stereo not drawn)
active: [7] 45.8 µM
inactive: [1] | [2] | [3] | [4] | [5] | [6] | [8] | [9] | [10] | [19]

O=C1CC2CC1C1CCCC21 (stereo not drawn)
active: [4] 72.4 µM
not listed: [12] | [13] | [14] | [15] | [16] | [17] | [18] | [20]
inactive: all other assays above

CN1C(=O)N(C)C(O)C1O (stereo not drawn)
not listed: [7] | [8] | [10] | [11] | [12] | [19] | [20]
inactive: all other assays above

CO[Si](OC)(OC)c1ccccc1
not listed: [7] | [8] | [9] | [11] | [12] | [19] | [20]
inactive: all other assays above

CCO[Si](CCCN=C=O)(OCC)OCC
not listed: [12] | [19]
inactive: all other assays above

CCOC(=O)[C@H](C)O
active: [4] 26.7 µM
inactive: [1] | [2] | [3] | [5] | [6] | [7] | [8] | [12] | [10] | [11]

COC(=O)/C=C/C(C)=C\C=C\C(C)=C\C=C\C=C(C)\C=C\C=C(C)\C=C\C(=O)O
inactive: [1] | [2] | [3] | [5] | [6] | [7] | [8] | [10]
active: [4] 67.9 µM | [9] 27.9 µM

CCc1c(C(=O)O)c(=O)cnn1-c1ccc(Cl)cc1
inactive: [1] | [2] | [3] | [4] | [5] | [6] | [7] | [8] | [9] | [10]
